Reference: PubChem BioAssay
Results filed as inconclusive are left out. Calls of active or inactive are those of the source.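 Rule for the calls, unless noted: active = viability at or below 27.92% in each of two runs, the all-compound median minus 4 SD; inconclusive = no clear call, values can overlap the other calls; inactive = the rest.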

Experiments:
[1] = Her2 expression decrease, cell viability multiplex – SKBR3 breast tumor cells, AlphaScreen, ATP viability, primary screen (AID 461;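 active = Her2 level under about 52% in both replicate screens, with viability over 70% of control, limit read from the data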;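 for Her2 level: lower value means less Her2 protein in the cells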;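 for viability: percent of carrier control wells set as 100% viability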); conditions: SKBR3 Her2 protein level, 18-24 h, measured here: SKBR3 viability, ATP luminescence, at 10 µM
[2] = biological target: Receptor tyrosine-protein kinase erbB-2 (Homo sapiens) (UniProt P04626); test: as above; conditions: 18-24 h, at 10 µM, stronger effect = lower value
[3] = reduced viability of SK-BR-3 breast cancer cells – cell-based, 24 h, human, pilot screen (AID 572;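 active = viability at or below 10% of carrier control in both of two separate runs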;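 note: compound exposure lasted between 18 and 24 h rather than exactly 24 h; 100% = carrier-treated control wells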); conditions: SK-BR-3 viability, CellTiter-Glo luminescence, at 10 µM, stronger effect = lower value
[4] = HUVEC growth inhibition – cell-based, human, primary screen (AID 575;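 active = viability at or below 30% in both replicate assays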;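 note: 100% = median of untreated cell wells with 0.1% DMSO on each plate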); conditions: HUVEC proliferation, CellTiter-Glo luminescence, 72 h; at 10 µM; stronger effect = lower value
[5] = H69AR cell proliferation blockers – human, duplicate replicates, primary screen (AID 580;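 active = viability at or under a set limit in both replicates, limit being median viability minus 3 SD, cut at about 48% in these data, passing the limit was not always enough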;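 note: 100% = mean luminescence of untreated wells and 0% = no signal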); conditions: H69AR lung tumor cells viability, ATP luminescence, 72 h; at 10 µM; stronger effect = lower value
[6] = MRP1 drug-resistance reversers in H69AR cells – cell-based, doxorubicin co-treatment, pilot screen (AID 601;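 active = viability loss from added drug above about 55%, and viability with drug at most 40%, in both replicates, limit read from the data, passing the limit was not always enough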); conditions: CellTiter-Glo, 72 h, at 10 µM; for differential viability (reversal): stronger effect = higher value
[7] = yeast transport mutant growth inhibition pilot in 384-well plates, post-Golgi transport modulator project (AID 636; in the data active = inhibition above about 31%); conditions: absorbance 615 nm, about 18 h, stronger effect = higher value
[8] = growth suppression of yeast trafficking mutant, preliminary HTS, modulators of trafficking downstream of Golgi apparatus project, 1536-format plate, OD 615 nm (AID 637; in the data active = inhibition above about 30%); conditions: yeast transport mutant growth, absorbance 615 nm, 18 h; stronger effect = higher value
[9] = S. cerevisiae growth inhibition in permissive medium (OD615), pilot counter-assay for S. cerevisiae lifespan shortening project, permissive growth control (AID 705;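 active = growth inhibition above 25% in both replicates, a cutoff set 3 SD above the mean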); conditions: OD615, 24 h, at 10 µM, stronger effect = higher value
[10] = S. cerevisiae growth inhibition in restrictive medium, OD615, pilot screen, restrictive growth control, yeast lifespan reduction project (AID 706;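 active = growth inhibition above a set limit, 3 SD over mean compound inhibition, in both replicates, cut at about 43% in these data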;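 note: modified DeaD lifespan yeast strain shifted to restrictive glucose medium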); conditions: OD615, 48 h, at 10 µM, stronger effect = higher value
[11] = doxorubicin toxicity protection in MRP-1 cells – H69AR cells, CellTiter-Glo, duplicate, MRP-1 activator project, pilot screen (AID 807;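 active = viability increase at or above a cutoff of the median across tested compounds plus 3 SD, cut at about 8.5% in these data, passing the limit was not always enough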;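 note: compound pretreatment 18-22 h then 72 h combined with doxorubicin; 0% = doxorubicin alone and 100% = vehicle without doxorubicin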); conditions: H69AR viability with doxorubicin, CellTiter-Glo luminescence; at 10 µM; stronger effect = higher value
[12] = viability of HCT116 without oncogenic beta-catenin – human colon tumor cells, pilot screen (AID 823;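 active = cell viability at or below a set limit in both duplicate runs, the limit being the all-compound median minus 4 SD, cut at about 23% in these data, passing the limit was not always enough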;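 note: 0% = wells killed by 20 µM Hyamine and 100% = untreated DMSO cell wells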); conditions: HCT116 beta-catenin knockout viability, CellTiter-Glo, 60 h; at 10 µM; stronger effect = lower value
[13] = viability of PTEN-null HCT116 cells – cell-based, HCT116 clonal line, CellTiter-Glo, pilot screen (AID 824); conditions: HCT116 PTEN-deleted viability, 60 h, at 10 µM, stronger effect = lower value;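 note: 0% = 20 µM Hyamine control and 100% = vehicle cell control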
[14] = RAM pathway blockade in budding yeast – dse1pr::URA3 reporter, 5-FOA selection, pilot screen (AID 869;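 active = inhibition over a set limit, the all-compound mean plus 3 SD, in both replicate runs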;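 note: 0% = DMSO wells with no growth and 100% = 10 µM 1-NA-PP1 with full growth; RAM network block rescues cells from 5-FOA so hits raise OD615 growth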); conditions: S. cerevisiae dse1pr::URA3 5-FOA growth, OD615, 2 d; at 10 µM; stronger effect = higher value; strain carries analog-sensitive mutant Cbk1 kinase
[15] = RAM signaling pathway blockade in yeast – S. cerevisiae, Pdr1DBD-CYC8 efflux-inhibited sensitized strain, primary screen (AID 1298;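 active = RAM network inhibition above 8.4% in each of two replicates, 3 SD over the compound average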;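 note: 0% = DMSO untreated cells without growth and 100% = 10 µM 1-NA-PP1 full growth; higher means more yeast growth rescued from 5-FOA killing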); conditions: S. cerevisiae cbk1-as DSE1-URA3 strain, 5-FOA growth OD615, 2 d; at 50 µM; stronger effect = higher value
[16] = H69AR cells + 2 uM doxorubicin, measured here: viability with 2 uM doxorubicin, stronger effect = lower value
[17] = H69AR cells, compound alone cytotoxicity

Sequence of Receptor tyrosine-protein kinase erbB-2 (Homo sapiens) (P04626 whole entry, looked up): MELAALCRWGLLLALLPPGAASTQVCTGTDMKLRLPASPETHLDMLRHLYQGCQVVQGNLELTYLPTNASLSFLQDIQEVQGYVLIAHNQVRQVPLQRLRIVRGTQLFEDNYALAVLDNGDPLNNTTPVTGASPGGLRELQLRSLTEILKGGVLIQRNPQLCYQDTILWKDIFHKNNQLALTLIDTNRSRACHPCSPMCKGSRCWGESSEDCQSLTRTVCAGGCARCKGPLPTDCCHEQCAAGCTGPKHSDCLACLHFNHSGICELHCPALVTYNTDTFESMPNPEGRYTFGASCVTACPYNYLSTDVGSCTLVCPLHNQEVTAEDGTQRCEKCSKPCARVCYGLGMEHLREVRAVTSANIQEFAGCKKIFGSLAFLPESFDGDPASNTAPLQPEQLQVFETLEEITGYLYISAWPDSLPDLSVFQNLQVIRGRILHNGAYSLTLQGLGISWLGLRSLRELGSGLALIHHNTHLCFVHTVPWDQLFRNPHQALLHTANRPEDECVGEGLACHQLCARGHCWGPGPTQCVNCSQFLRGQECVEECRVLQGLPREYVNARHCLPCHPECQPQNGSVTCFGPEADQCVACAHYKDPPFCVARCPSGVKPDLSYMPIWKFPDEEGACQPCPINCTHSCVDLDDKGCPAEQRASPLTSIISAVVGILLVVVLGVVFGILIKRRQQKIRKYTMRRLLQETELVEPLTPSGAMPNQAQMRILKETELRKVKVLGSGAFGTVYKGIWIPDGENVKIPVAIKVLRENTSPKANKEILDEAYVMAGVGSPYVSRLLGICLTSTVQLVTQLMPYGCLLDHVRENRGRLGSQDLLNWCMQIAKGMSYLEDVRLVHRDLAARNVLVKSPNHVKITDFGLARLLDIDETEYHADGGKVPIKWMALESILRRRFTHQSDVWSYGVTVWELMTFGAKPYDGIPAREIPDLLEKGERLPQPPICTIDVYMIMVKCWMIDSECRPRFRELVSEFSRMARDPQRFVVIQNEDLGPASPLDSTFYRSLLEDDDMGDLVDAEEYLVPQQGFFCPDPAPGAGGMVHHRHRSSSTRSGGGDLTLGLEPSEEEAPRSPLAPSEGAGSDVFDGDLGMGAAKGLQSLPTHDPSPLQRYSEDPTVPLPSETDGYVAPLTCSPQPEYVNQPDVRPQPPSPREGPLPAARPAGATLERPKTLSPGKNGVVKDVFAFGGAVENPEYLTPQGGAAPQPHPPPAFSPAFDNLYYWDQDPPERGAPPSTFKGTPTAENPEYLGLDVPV

Cn1nnnc1SCC(=O)Nc1ccccc1-c1ccccc1
91.2%: viability [6, 17]
81.6%: viability [6, 16]
inactive: Her2 level [2] 110% | viability [3] 100% | viability [4] 99% | viability [5] 91.2% | differential viability (reversal) ([6]; H69AR cells + 2 uM doxorubicin) 9.64% | inhibition [7] -2.44% | inhibition [8] -1.33% | growth inhibition [9] -19.3% | growth inhibition [10] -10.2% | viability increase [11] -0.09% | viability [12] 97.4% | viability [13] 90% | inhibition [14] 0.31% | RAM network inhibition [15] 0.77%
100%: viability [1]

Cn1c(Cc2ccccc2)nnc1SCC(=O)NC1CCCCC1
inactive: Her2 level [2] 94.5% | viability [3] 107% | viability [4] 91.5% | viability [5] 92.5% | differential viability (reversal) ([6]; H69AR cells + 2 uM doxorubicin) 12.9% | inhibition [7] -6.08% | inhibition [8] 3% | growth inhibition [9] 1.09% | growth inhibition [10] 10% | viability increase [11] 0.74% | viability [12] 97.4% | viability [13] 103% | inhibition [14] 1.4% | RAM network inhibition [15] 1.4%
92.5%: viability [6, 17]
107%: viability [1]
79.6%: viability [6, 16]

CC(C)c1nnc(NC(=O)c2ccc(N3C(=O)CCC3=O)cc2)s1
91.5%: viability [1]
92.5%: viability [6, 17]
94.3%: viability [6, 16]
inactive: Her2 level [2] 89.5% | viability [3] 91.5% | viability [4] 100% | viability [5] 92.5% | differential viability (reversal) ([6]; H69AR cells + 2 uM doxorubicin) -1.78% | inhibition [7] -3.33% | inhibition [8] -0.67% | growth inhibition [9] -2.77% | growth inhibition [10] -18.5% | viability increase [11] -4.79% | viability [12] 101% | viability [13] 95.3% | inhibition [14] 1.46% | RAM network inhibition [15] 3.77%

O=C(NCc1ccco1)C1CCN(c2ccc(N3CCOCC3)nn2)CC1
inactive: Her2 level [2] 120% | viability [3] 86.5% | viability [4] 91.4% | viability [5] 83.6% | differential viability (reversal) ([6]; H69AR cells + 2 uM doxorubicin) 2.94% | inhibition [7] -0.53% | inhibition [8] -0.83% | growth inhibition [9] 0.41% | growth inhibition [10] 5.46% | viability increase [11] -3.71% | viability [12] 95.2% | viability [13] 97.3% | inhibition [14] 0.935% | RAM network inhibition [15] 4.7%
83.6%: viability [6, 17]
86.5%: viability [1]
80.6%: viability [6, 16]

CCCc1cc(C(=O)Nc2sc3c(c2C#N)CCC3)no1
active: viability [5] 29.8%
55.6%: viability [6, 16]
29.8%: viability [6, 17]
inactive: Her2 level [2] 77.5% | viability [3] 86.5% | viability [4] 58% | differential viability (reversal) ([6]; H69AR cells + 2 uM doxorubicin) -25.9% | inhibition [7] -2.05% | inhibition [8] -4.5% | growth inhibition [9] 4.12% | growth inhibition [10] 0.215% | viability increase [11] -2.05% | viability [12] 92.2% | viability [13] 87.1% | inhibition [14] -0.06% | RAM network inhibition [15] -1.49%
86.5%: viability [1]

CCOC(=O)N1CCC(N2C(=O)c3ccccc3C2Nc2ccccc2C)CC1 (stereo not given)
inactive: Her2 level [2] 96.5% | viability [3] 95.5% | viability [4] 84% | viability [5] 79.8% | differential viability (reversal) ([6]; H69AR cells + 2 uM doxorubicin) 32% | inhibition [7] -5.2% | inhibition [8] -8.5% | growth inhibition [9] -16.1% | growth inhibition [10] -23.2% | viability increase [11] -4.35% | viability [12] 88.2% | viability [13] 82.5% | inhibition [14] 2.58% | RAM network inhibition [15] 7.43%
47.8%: viability [6, 16]
79.8%: viability [6, 17]
95.5%: viability [1]

COC(=O)CCCCCc1ccc(C(C)=O)s1
inactive: Her2 level [2] 84.5% | viability [3] 86.5% | viability [4] 105% | viability [5] 100% | differential viability (reversal) ([6]; H69AR cells + 2 uM doxorubicin) 13.6% | inhibition [7] -1.33% | inhibition [8] -1.61% | growth inhibition [9] -3.98% | growth inhibition [10] -1.53% | viability increase [11] 0.73% | viability [12] 96.7% | viability [13] 95% | inhibition [14] 0.02% | RAM network inhibition [15] 3.12%
100%: viability [6, 17]
86.5%: viability [1] | viability [6, 16]

CC(CC(=O)NC1CCSC1=O)c1ccccc1 (stereo not given)
111%: viability [6, 16]
97%: viability [1]
inactive: Her2 level [2] 87.5% | viability [3] 97% | viability [4] 89.2% | viability [5] 113% | differential viability (reversal) ([6]; H69AR cells + 2 uM doxorubicin) 1.77% | inhibition [7] -4.32% | inhibition [8] 0% | growth inhibition [9] 3.53% | growth inhibition [10] 6.91% | viability increase [11] 2.46% | viability [12] 96.5% | viability [13] 95.9% | inhibition [14] 0.235% | RAM network inhibition [15] 1.17%
113%: viability [6, 17]

COc1cccc(C2=NOC(C(=O)Nc3cc(C)nn3-c3ccccc3)C2)c1OC (stereo not given)
active: viability [5] 28.6%
inactive: Her2 level [2] 91% | viability [3] 93% | viability [4] 68.7% | differential viability (reversal) ([6]; H69AR cells + 2 uM doxorubicin) -43.9% | inhibition [7] 2.31% | inhibition [8] -1.83% | growth inhibition [9] 1.31% | growth inhibition [10] 12% | viability increase [11] -5.04% | viability [12] 68.3% | viability [13] 60.2% | inhibition [14] 2.12% | RAM network inhibition [15] -0.06%
28.6%: viability [6, 17]
72.5%: viability [6, 16]
93%: viability [1]

CCN1CCN(Cc2nc3c(c(=O)n(C)c(=O)n3C)n2CC(=O)c2ccccc2)CC1
inactive: Her2 level [2] 108% | viability [3] 100% | viability [4] 95.5% | viability [5] 98.5% | differential viability (reversal) ([6]; H69AR cells + 2 uM doxorubicin) 2.67% | inhibition [7] -4.13% | inhibition [8] -0.33% | growth inhibition [9] 5% | growth inhibition [10] -14% | viability increase [11] -1.56% | viability [12] 100% | viability [13] 105% | inhibition [14] 1.33% | RAM network inhibition [15] 3.98%
100%: viability [1]
98.5%: viability [6, 17]
95.8%: viability [6, 16]
